Test results reported in PubChem BioAssay (Tox21).
Values joined by “and” are separate entries in the source; they are usually repeats but may differ in a detail not shown here. Identical values can stand only once. Results filed as inconclusive are left out. Unmarked numbers belong to inactive results. Active and inactive are the calls of the source. Calls follow the shape of the dose curve; as a rule, active = well fitted inhibition curve with a large enough effect in the repeat runs; inconclusive = weak or mixed curves; inactive = flat fitted curve, though single readings scatter.

Assay: qHTS assay to identify small molecule HDAC inhibitors (AID 1259364); also: nearly all actives have a fitted effect of over 45% in size; as to activity change, negative = inhibition: top concentration of the series differs between compounds
Conditions: HCT-116 HDAC-Glo I/II luminescence, 2 h; series mostly up to 92.4 µM; activity change, negative = inhibition: at the top concentration
From the text: U.S. Tox21 Program National Center for Advancing Translational Sciences [NCATS] NIH Chemical Genomics Center [NCGC] U.S. Environmental Protection Agency [EPA] National Institutes of Environmental Health Sciences [NIEHS] National Toxicology Program [NTP] U.S. Food and Drug Administration [FDA] Tox21 Assay Overview: Histone deacetylases (HDACs) are a group of epigenetic enzymes that regulate gene expression by histone deacetylation. HDACs are capable of introducing epigenetic modifications and such aberrations contribute to the onset and progression of several human diseases, thus making HDACs a popular therapeutic target. For identifying endogenous class I/II HDAC inhibitors a homogenous, luminogenic HDAC I/II cell based assay was used to measure the relative activity of class I and II HDACs from cells. Wild type HCT-116 cells were used to screen Tox21 libraries for identifying class I/II HDAC inhibitors.
Tox21 Assay Protocol Summary: HCT-116 cells were dispensed at 1,500 per well in 5uL of culture medium into white solid bottom 1536-well plates (Greiner Bio-One, Monroe, NC) using a Multidrop Combi (Thermo Scientific, Waltham, MA) dispenser. The assay plates were incubated at 37 C and 5% CO2 for an overnight, and then 23nL of compounds dissolved in DMSO and positive control were transferred using a Pintool station (Wako, San Diego, CA). The assay plates were incubated at 37C and 5% CO2 for 2hr. After compound treatment, 4uL of HDAC-Glo reagent (Promega Corporation, Madison, WI) was added to each well of the assay plates using Flying Reagent Dispenser (FRD, Aurora Discovery, San Diego, CA) and incubated the assay plates at room temperature for 30min. The luminescence signal was quantified using a ViewLux plate reader (Perkin Elmer, Shelton, CT).
% is scaled to controls: 0 for no effect and ±100 for the full control effect; potency is read from the fitted curve at half-maximal effect.

| SMILES | activity change, negative = inhibition | Potency |
| --- | --- | --- |
| O=C(Cc1ccccc1)OCCc1ccccc1 | -1.74% | – |
| CCCC1CCCCN1 (stereo not given) | 10% [at 42.5 µM] | – |
| CCCCCCCCCCCCN=C(N)N | 5.66% [at 3.27 µM] | – |
| CCCBr | 0.75% | – |
| C[C@]12C=CC3=C4CCC(=O)C=C4CC[C@H]3[C@@H]1CC[C@@H]2O | -9.67% | – |
| CN1CC[C@]23c4c5ccc(O)c4O[C@H]2[C@@H](O)CC[C@H]3[C@H]1C5 | 6.48% | – |
| CCc1ccccc1N | 0.612% | – |
| Cc1cccc(C)c1NC1=NCCCS1 | -4% [at 42.5 µM] | – |
| CCCCNC(=O)OCC#CI | – | inactive |
| Clc1ccccc1 | -6.07% | – |
| CCCCOC(=O)CCC(=O)OCCCC | 6.31% | – |
| CCCN(CCC)c1c([N+](=O)[O-])cc(C(C)C)cc1[N+](=O)[O-] | – | inactive |
| Clc1ccc(Cl)c(Cl)c1 | – | inactive |
| C[C@@H]1C[C@@H]([C@H](O)CC2CC(=O)NC(=O)C2)C(=O)[C@@H](C)C1 | – | inactive |
| CC(C)(C)N(NC(=O)c1ccc(Cl)cc1)C(=O)c1ccccc1 | 0.801% | – |
| O=C([O-])c1ccccn1.O=C([O-])c1ccccn1.O=C([O-])c1ccccn1.[Cr+3] | -4.5% | – |
| Cc1ncc(C[n+]2csc(CCO)c2C)c(N)n1 | -10.2% | – |
| O=C(CCl)CCl | – | inactive |
| O=C1CC[C@@]2(O)[C@H]3Cc4ccc(O)c5c4[C@@]2(CCN3CC2CC2)[C@H]1O5 | -2.11% [at 42.5 µM] | – |
| COc1ccccc1N1CCNCC1 | -0.274% [at 42.5 µM] | – |

| SMILES | activity change, negative = inhibition | Potency |
| --- | --- | --- |
| O=[N+]([O-])O[C@H]1CO[C@H]2[C@@H]1OC[C@H]2O[N+](=O)[O-] | -1.99% [at 42.5 µM] | – |
| c1ccc2sc(SNC3CCCCC3)nc2c1 | – | inactive |
| Cc1cnc(C2=NC(C)(C(C)C)C(=O)N2)c(C(=O)O)c1 (stereo not given) | -1.76% | – |
| C[C@H]1[C@@H]2Cc3ccc(O)cc3[C@@]1(C)CCN2C | -6.18% [at 240 µM] | – |
| CN(C)c1ccc(N=O)cc1 | -29.4% | – |
| [Cl-].[Cl-].[Hg+2] | – | 54.2 µM (active) and 34.4 µM (active) |
| O=C=NC1CCCCC1 | -18.7% | – |
| CCCCCCCCn1sccc1=O | – | inactive |
| OCCCl | 1.05% | – |
| COc1ccc2c(c1OC)C(=O)O[C@H]2[C@@H]1c2cc3c(cc2CCN1C)OCO3 | -6.58% [at 42.5 µM] | – |
| O=C(O)C(F)(F)C(F)(F)C(F)(F)C(F)(F)C(F)(F)F | -10.6% | – |
| Cc1ccc2c(C)cccc2c1 | -0.782% | – |
| CN1C[C@H](C(=O)N[C@]2(C)O[C@@]3(O)[C@@H]4CCCN4C(=O)[C@H](Cc4ccccc4)N3C2=O)C=C2c3cccc4[nH]cc(c34)C[C@H]21 | – | inactive |
| C=C(C)C(=O)OCCCCOC(=O)C(=C)C | 1% | – |
| C=CC(C)(CCC=C(C)C)OC(=O)c1ccccc1N (stereo not given) | -6.38% | – |
| O=S(=O)(Cl)Cl | 0.309% | – |
| CN1CC[C@]23c4c5ccc(O)c4O[C@H]2[C@@H](O)C=C[C@H]3[C@H]1C5 | 9.71% | – |
| O=C(N/N=C/c1ccc([N+](=O)[O-])o1)c1cc([N+](=O)[O-])cc([N+](=O)[O-])c1O | -0.155% [at 42.5 µM] | – |
| N#CC(C#N)=Cc1ccc(O)c(O)c1 | -16.9% [at 42.5 µM] | – |
| NC(=S)c1c(Cl)cccc1Cl | -14.1% | – |
